Values joined by “and” are separate entries in the source; they are usually repeats but may differ in a detail not shown here. Identical values can stand only once. Records with an inconclusive call do not appear. A call without a number means that no potency is given here. Active and inactive are the calls of the source. Unless noted, calls follow the shape of the dose curve; as a rule, active = well fitted curve in the direction sought with a large enough effect; inconclusive = small, poorly fitted or top-dose-only effect, or another doubt; inactive = no such curve, though single readings can be large; an effect the other way counts as inactive or inconclusive.
Assays:
[1] = Cell Viability - Hek293 (AID 427;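 active = compounds whose dose-response curve shows a full or clear partial loss of cell viability, called from curve shape rather than a numeric limit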;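 also: potency is read from the fitted curve at half-maximal effect; cells exposed to compound for 40 hours at 37 °C before reading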); details: qHTS
Outline: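 qHTS, human embryonic kidney (adenovirus-transformed) cells; 40 hr cpd, 37 °C; CellTiter-Glo ATP luminescence. Norm: DMSO = 0, 100 uM tamoxifen = 100% inhibition. Hill-fit AC50.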

[2] = Cell Viability - SK-N-SH (AID 435; calls by dose curve;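 also: potency is read from the fitted curve at half-maximal effect; compound exposure lasted 40 h at 37 °C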); details: SK-N-SH neuroblastoma cell viability qHTS
Outline: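 Human neuroblastoma line, 40 h exposure at 37 °C, ATP quantified via luciferase luminescence; DMSO and 100 uM tamoxifen define 0 and 100% inhibition for AC50 fitting.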

[3] = Cell Viability - HUV-EC-C (AID 542); details: HUV-EC-C endothelial cell viability, qHTS; series mostly up to 92.2 µM; also: nearly all actives have a fitted effect of over 35% in size
Outline: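 HUV-EC-C normal human vascular endothelial cells, 1000 cells/well, pre-incubated 5 hr at 37 °C, then exposed to compounds for 40 hr at 37 °C in complete medium. Viability measured as intracellular ATP by CellTiter-Glo luminescence; AC50 from Hill fits.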

[4] = Cell Viability - H-4-II-E (AID 543); details: H-4-II-E rat hepatoma viability; series mostly up to 92.2 µM; also: nearly all actives have a fitted effect of over 35% in size
Outline: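 Rat hepatoma H-4-II-E cells (1500/well) were plated, incubated 5 hr at 37 °C, then exposed to compounds for 40 hr at 37 °C. Cellular ATP was read by CellTiter-Glo luminescence; AC50 came from Hill-equation fits of concentration-response data.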

[5] = Cell Viability - SH-SY5Y (AID 544); details: SH-SY5Y neuroblastoma cell viability; viability change, negative = cytotoxic: at 92.2 µM (top of the series); also: nearly all actives have a fitted effect of over 55% in size
Outline: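 Human neuroblastoma SH-SY5Y cells (1500/well) in complete medium were exposed to compounds for 40 hr at 37 °C; intracellular ATP was then quantified by CellTiter-Glo luminescence after 20 min at room temperature. AC50 came from Hill-equation concentration-response fits.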

[6] = Cellular Toxicity (caspase-3) Renal Proximal Tubule (AID 667); details: renal proximal tubule cells; series mostly up to 91.7 µM;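 also: cells exposed to compound for 16 hours at 37 °C before detection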
Outline: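 Caspase-Glo 3/7 read-out, rat primary kidney proximal tubule cells. Compound exposure 16 h, 37 °C; detection after 1 h at RT. Activity scaled to DMSO and 10 uM staurosporine.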

[7] = Cell Viability - LYMP2-004 (AID 966); details: LYMP2-004 lymphoblastoid cell viability, qHTS; series mostly up to 92.2 µM; also: nearly all actives have a fitted effect of over 65% in size
Outline: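 Human lymphoblastoid cells (2500/well) in complete medium were treated with compounds for 24 hr at 37 C, then intracellular ATP was measured by CellTiter-Glo luminescence. AC50 values came from Hill-equation fits of concentration-response data.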

[8] = Cell Viability - LYMP2-005 (AID 967); details: LYMP2-005 lymphoblastoid cell viability; series mostly up to 92.2 µM
Outline: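 Luciferase-based ATP quantitation served as the viability measure in human lymphoblastoid LYMP2-005 cells exposed to test compounds for 24 h at 37 C in complete culture medium. Potency (AC50) was obtained by fitting concentration-response curves with the Hill equation.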

[9] = Cell Viability - LYMP2-012 (AID 982); details: LYMP2-012 lymphoblastoid cell viability qHTS; series mostly up to 92.2 µM;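 also: cellular ATP by luciferase luminescence where a drop means cytotoxicity; cells exposed to compound for one day before reading; nearly all actives have a fitted effect of over 55% in size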
[10] = Cell Viability - LYMP2-018 (AID 985); details: LYMP2-018 lymphoblastoid cells, viability (qHTS); series mostly up to 92.2 µM;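 also: compound exposure lasted 24 hr at 37 °C; nearly all actives have a fitted effect of over 50% in size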
Outline: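 Human lymphoblastoid cells (2500/well) were pre-incubated 5 hr at 37 C, then exposed to compounds for 24 hr at 37 C in complete medium. Viability was read as intracellular ATP by CellTiter-Glo luminescence; AC50 values came from Hill-equation fits.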

[11] = Cell Viability - LYMP1-002 - Assay at 40 hr (AID 994); details: LYMP1-002 lymphoblastoid cell viability; series mostly up to 92.2 µM; also: nearly all actives have a fitted effect of over 60% in size
Outline: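 Human lymphoblastoid cells, 2500/well in complete medium, were preincubated 5 hr at 37 C, then exposed to compounds for 40 hr at 37 C. Intracellular ATP was read by CellTiter-Glo luminescence after 30 min at room temperature; AC50 from Hill-equation fits.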

[12] = qHTS assay for small molecule agonists of retinoid X receptor alpha signaling (AID 588544; calls by dose curve); details: HEK293T RXRa-UAS-bla, beta-lactamase reporter, 18 h; 530 nm emission
[13] = biological target: Retinoic acid receptor RXR-alpha (Homo sapiens) (UniProt P19793); assay: as above; details: HEK293T RXRa-UAS-bla, beta-lactamase reporter, 18 h; series mostly up to 76.7 µM
Sequence of Retinoic acid receptor RXR-alpha (Homo sapiens) (P19793 whole entry, looked up): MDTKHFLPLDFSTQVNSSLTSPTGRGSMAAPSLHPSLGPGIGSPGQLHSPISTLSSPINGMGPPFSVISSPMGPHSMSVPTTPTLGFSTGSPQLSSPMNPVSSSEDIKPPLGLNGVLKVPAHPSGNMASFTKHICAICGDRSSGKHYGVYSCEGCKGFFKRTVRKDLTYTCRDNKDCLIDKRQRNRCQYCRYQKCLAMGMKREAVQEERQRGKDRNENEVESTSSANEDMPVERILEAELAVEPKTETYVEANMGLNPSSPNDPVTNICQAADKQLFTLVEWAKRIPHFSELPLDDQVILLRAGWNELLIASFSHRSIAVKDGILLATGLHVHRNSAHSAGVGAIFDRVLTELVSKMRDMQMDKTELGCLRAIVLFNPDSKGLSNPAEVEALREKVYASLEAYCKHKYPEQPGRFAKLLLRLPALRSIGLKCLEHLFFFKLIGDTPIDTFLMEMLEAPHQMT

[14] = qHTS assay for small molecule antagonists of retinoid X receptor alpha signaling (AID 588546; active = well fitted inhibition curve with a large enough effect in the signal ratio, with a control signal flat, not every such curve was filed as active; the % refers to the signal ratio;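 also: cells stimulated with 9-cis-retinoic acid as agonist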); details: HEK293T RXRa-UAS-bla, beta-lactamase ratio, antagonist mode; measured here: W530 green channel, cytotoxicity proxy
Outline: (§1)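 Beta-lactamase reporter inhibition, read as CCF4 fluorescence ratio (ex 405, em 460/530 nm) after 2 h at RT. HEK293T UAS-bla cells, 2500/well, were stimulated with 9-cis-RA at 500 or 100 nM final alongside test compound for 18 h at 37 C.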

[15] = biological target: Retinoic acid receptor RXR-alpha (Homo sapiens) (UniProt P19793); assay: as above; details: HEK293T RXRa-UAS-bla, beta-lactamase ratio, antagonist mode
Outline: as §1

[16] = biological target: Tumor necrosis factor (Homo sapiens) (UniProt P01375); assay: qHTS assay to identify small molecules that stimulate Tumor Necrosis Factor-alpha (TNF-alpha) secretion (AID 651757; active = well fitted curve in the direction sought with a large enough effect in the signal ratio; the % refers to the signal ratio); details: Human cells, HTRF 665/615 ratio; series mostly up to 92.2 µM
Sequence of Tumor necrosis factor (Homo sapiens) (P01375 whole entry, looked up): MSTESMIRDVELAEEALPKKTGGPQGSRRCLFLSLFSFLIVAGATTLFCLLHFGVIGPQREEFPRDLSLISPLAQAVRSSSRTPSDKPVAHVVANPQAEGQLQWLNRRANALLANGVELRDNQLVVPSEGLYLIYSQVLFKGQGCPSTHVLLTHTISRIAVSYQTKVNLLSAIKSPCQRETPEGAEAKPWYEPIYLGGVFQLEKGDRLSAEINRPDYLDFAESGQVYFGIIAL
Outline: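 THP-1 cells were exposed to compounds for 17 hrs at 37 C, after which secreted TNF-alpha was measured by homogeneous HTRF (TR-FRET) using cryptate- and XL665-labeled anti-TNF-alpha antibodies, read after 3 hr at room temperature.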

[17] = qHTS assay for environmental chemicals that activate the Aryl hydrocarbon Receptor (AhR) signaling pathway (AID 651777); details: 1A2-DRE human hepatoma cells, luciferase, 24 h; activation: stronger effect = higher value; also: nearly all actives have a fitted effect of over 15% in size
Outline: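 Human hepatoma 1A2-DRE cells stably carrying a DRE/CYP1A2 promoter–luciferase reporter, 1,200 cells/well, exposed to compound 24 hr at 37 C. Luciferase read by One-Glo luminescence after 30 min at room temperature; increased signal marks AhR activation.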

[18] = qHTS assay for small molecule agonists of the antioxidant response element (ARE) signaling pathway measured by Nrf2-dependant transcriptional activity (AID 720636; active = well fitted curve in the direction sought with a large enough effect in the repeat runs; an effect the other way counts as inactive or inconclusive); details: ARE-luc HepG2, Nrf2 luciferase reporter, 16 h; series mostly up to 92.4 µM
Outline: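 ARE-luc HepG2 cells carrying an Nrf2-responsive luciferase reporter, in medium with 1% dialyzed FBS, exposed to compound for 16 hr at 37 C, 5% CO2. Luminescence read 30 min after ONE-Glo addition.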

[19] = biological target: Cytochrome P450 3A4 (Homo sapiens) (UniProt P08684); assay: qHTS Assay for Inhibitors and Substrates of Cytochrome P450 3A4 (AID 884); details: recombinant CYP3A4, Luciferin-PPXE luminescence; series mostly up to 57.1 µM; also: nearly all actives have a fitted effect of over 50% in size; also: potency is read from the fitted curve at half-maximal effect
Sequence of Cytochrome P450 3A4 (Homo sapiens) (P08684 whole entry, looked up): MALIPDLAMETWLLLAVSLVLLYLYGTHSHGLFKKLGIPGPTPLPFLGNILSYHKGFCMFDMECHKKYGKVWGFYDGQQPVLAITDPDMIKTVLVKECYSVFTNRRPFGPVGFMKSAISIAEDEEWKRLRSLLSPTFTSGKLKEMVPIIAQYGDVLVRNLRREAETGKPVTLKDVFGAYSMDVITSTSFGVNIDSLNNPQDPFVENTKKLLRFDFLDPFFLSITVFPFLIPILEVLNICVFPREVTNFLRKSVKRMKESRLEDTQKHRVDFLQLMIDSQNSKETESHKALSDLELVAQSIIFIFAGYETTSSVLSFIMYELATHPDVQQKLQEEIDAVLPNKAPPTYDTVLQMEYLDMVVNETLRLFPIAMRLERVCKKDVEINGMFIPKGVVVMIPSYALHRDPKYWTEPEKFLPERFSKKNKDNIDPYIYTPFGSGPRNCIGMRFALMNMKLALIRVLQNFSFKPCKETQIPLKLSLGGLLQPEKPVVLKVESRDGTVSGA
Outline: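 20 nM human CYP3A4 with 25 uM Luciferin-PPXE (at KM) in 200 mM KPO4, preincubated 10 min with compound; NADPH regeneration started a 60 min RT reaction. Luciferin detected by luminescence, normalized to 57 uM ketoconazole as full inhibition.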

[20] = MultiTox-Fluor Cytotoxicity Assay - LYMP1-002 - Dead Cells (AID 960); details: LYMP1-002 lymphoblastoid cells, dead-cell protease fluorescence; series mostly up to 46.1 µM; also: nearly all actives have a fitted effect of over 60% in size; also: potency is read from the fitted curve at half-maximal effect
Outline: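 Human lymphoblastoid cells (LYMP1-002), 2500/well in complete medium, were exposed to compounds for 16 hr at 37 C. Dead-cell protease activity was read as bis-AAF-R110 fluorescence (Ex/Em 485/520), normalized to DMSO and 15 uM tetraoctylammonium bromide; AC50 from Hill fits.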

With `CCCCCOC(=O)c1ccccc1C(=O)OCCCCC` the Potency [1] was > 92 µM (inactive), the Potency [2] was > 92 µM (inactive) and the Potency [3] was “inactive”. For the same compound, the Potency [4] was “inactive”, the Potency [5] was “inactive” and the outcome [6] was “inactive”. The Potency [7] was “inactive”, the Potency [8] was “inactive” and the Potency [9] was “inactive”. For the same compound, the Potency [10] was “inactive”, the Potency [11] was “inactive” and the max response [12] was -10.9% and 3.25%. For the same compound, the outcome [13] was “inactive”, the max response [14] was -5.52% and the max response [15] was -6.11% (inactive). For the same compound, the outcome [16] was “inactive”, the activation [17] was 0.174% (inactive) and 4.48% (inactive) and the Potency [18] was “inactive”.
For `O=[N+]([O-])c1cc(Cl)c(Cl)c(Cl)c1`, the Potency [1] was > 92 µM (inactive), the Potency [2] was > 92 µM (inactive) and the Potency [3] was “inactive”. For the same compound, the Potency [4] was “inactive”, the Potency [5] was “inactive” and the outcome [6] was “inactive”. The Potency [19] was “inactive”, the Potency [20] was “inactive” and the Potency [7] was “inactive”. For the same compound, the Potency [8] was “inactive”, the Potency [9] was “inactive” and the Potency [10] was “inactive”. The Potency [11] was “inactive”, the max response [12] was 9.3% and the outcome [13] was “inactive”. The max response [14] was -6.59%, the max response [15] was -5.05% (inactive) and the outcome [16] was “inactive”. The activation [17] was 0.049% (inactive) and the Potency [18] was “inactive”.
With `CCCC[N+](=O)[O-]` the Potency [1] was > 92 µM (inactive), the Potency [2] was > 92 µM (inactive) and the Potency [3] was “inactive”. For the same compound, the Potency [4] was “inactive”, the Potency [5] was “inactive” and the outcome [6] was “inactive”. For the same compound, the Potency [19] was “inactive”, the Potency [20] was “inactive” and the Potency [7] was “inactive”. For the same compound, the Potency [8] was “inactive”, the Potency [9] was “inactive” and the Potency [10] was “inactive”. For the same compound, the Potency [11] was “inactive”, the max response [12] was -5.28% and the outcome [13] was “inactive”. For the same compound, the max response [14] was -4.37%, the max response [15] was -6.25% (inactive) and the outcome [16] was “inactive”. For the same compound, the activation [17] was 0.218% (inactive) and the Potency [18] was “inactive”.
With `O=C(O)C(Br)CBr` (configuration not stated) the Potency [1] was > 92 µM (inactive), the Potency [2] was > 92 µM (inactive) and the Potency [3] was “inactive”. The outcome [6] was “inactive”, the Potency [19] was “inactive” and the Potency [20] was “inactive”. For the same compound, the Potency [8] was “inactive”, the Potency [9] was “inactive” and the Potency [10] was “inactive”. For the same compound, the Potency [11] was “inactive”, the max response [12] was 10.3% and the outcome [13] was “inactive”. The outcome [16] was “inactive”, the activation [17] was 2.43% (inactive) and the Potency [18] was “inactive”.
With `Cc1ccc(OP(=O)(Oc2ccc(C)cc2)Oc2ccc(C)cc2)cc1` the Potency [1] was > 92 µM (inactive), the Potency [2] was > 92 µM (inactive) and the Potency [3] was “inactive”. The Potency [4] was “inactive”, the Potency [5] was “inactive” and the Potency [19] was 7.94 µM (active). The Potency [20] was 25.1 µM (active), the Potency [7] was “inactive” and the Potency [8] was “inactive”. The Potency [9] was “inactive”, the Potency [10] was “inactive” and the Potency [11] was “inactive”. For the same compound, the max response [12] was -17.7%, the outcome [13] was “inactive” and the max response [14] was -10.5% and -16.2%. For the same compound, the max response [15] was -1.31% (inactive) and -25.6% (inactive), the outcome [16] was “inactive” and the activation [17] was 5.07% (inactive) and 5.6% (inactive). The Potency [18] was “inactive”.
For `ClC(Cl)Br`, the Potency [1] was > 92 µM (inactive), the Potency [2] was > 92 µM (inactive) and the Potency [3] was “inactive”. For the same compound, the Potency [4] was “inactive”, the Potency [5] was “inactive” and the outcome [6] was “inactive”. The Potency [19] was “inactive”, the Potency [20] was “inactive” and the Potency [7] was “inactive”. For the same compound, the Potency [8] was “inactive”, the Potency [9] was “inactive” and the Potency [10] was “inactive”. The Potency [11] was “inactive”, the max response [12] was -4.86% and the outcome [13] was “inactive”. For the same compound, the max response [14] was 1.73%, the max response [15] was 5.56% (inactive) and the outcome [16] was “inactive”. The activation [17] was 0.136% (inactive) and the Potency [18] was “inactive”.
In the case of `CCSC(=O)N1CCCCCC1`, the Potency [1] is reported as > 92 µM (inactive), the Potency [2] is reported as > 92 µM (inactive) and the Potency [3] is reported as “inactive”. The Potency [4] was “inactive”, the Potency [5] was “inactive” and the outcome [6] was “inactive”. The Potency [19] was “inactive”, the Potency [20] was “inactive” and the Potency [7] was “inactive”. For the same compound, the Potency [8] was “inactive”, the Potency [9] was “inactive” and the Potency [10] was “inactive”. The Potency [11] was “inactive”, the max response [12] was -15.2% and -3.96% and the outcome [13] was “inactive”. For the same compound, the max response [14] was -11.6% and -2.5%, the max response [15] was -8.27% (inactive) and -1.48% (inactive) and the outcome [16] was “inactive”. For the same compound, the activation [17] was -0.667% (inactive) and 0.714% (inactive) and the Potency [18] was “inactive”.
